The panel holds about 79,000 compounds, 15% with a hit somewhere; the sample as a whole holds those more often. Rule as the data show it: active = growth inhibition above about 70%; inactive = the rest. Where a SMILES comes first, the peptide text is derived from it. The star is where a group is joined. Cbz = O=C(OCc1ccccc1)*; Bn = c1ccc(C*)cc1
Experiments:
[1] = NCI Yeast Anticancer Drug Screen. Data for the rad50 strain (AID 155);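 also: 0% = growth of vehicle-only cultures of the same strain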; details: S. cerevisiae rad50 strain growth inhibition; at 50.0 µM; stronger effect = higher value
Method in brief: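 Genetically altered yeast (DNA repair pathway); compound treatment; growth inhibition vs vehicle ctrl.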

[2] = NCI Yeast Anticancer Drug Screen. Data for the mec2-1 strain (AID 157); details: S. cerevisiae mec2-1 strain, at 50.0 µM, stronger effect = higher value
Method in brief: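 Test agents were screened against the mec2-1 yeast strain, with defined DNA repair or cell cycle alteration. Growth was scored as inhibition against vehicle-only controls.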

[3] = NCI Yeast Anticancer Drug Screen. Data for the sgs1 mgt1 strain (AID 161);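 also: 0% = growth of cultures given vehicle only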; details: S. cerevisiae sgs1 mgt1 strain, at 50.0 µM, stronger effect = higher value
Method in brief: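 Inhibition of yeast growth, normalised to vehicle-treated controls, is reported for a strain bearing genetic alterations in DNA damage repair.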

[4] = NCI Yeast Anticancer Drug Screen. Data for the cln2 rad14 strain (AID 165);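 also: 0% = growth equal to vehicle treated cultures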; details: S. cerevisiae cln2 rad14 strain, at 50.0 µM, stronger effect = higher value
Method in brief: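 Growth of compound-exposed yeast (cln2 rad14 genotype) measured and expressed as inhibition relative to vehicle.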

[5] = NCI Yeast Anticancer Drug Screen. Data for the bub3 strain (AID 167); details: S. cerevisiae bub3 mutant strain, at 50.0 µM, stronger effect = higher value
Method in brief: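 Yeast carrying a defined mutation is treated with each compound, and growth is compared with that of vehicle-exposed cells to give inhibition.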

[6] = NCI Yeast Anticancer Drug Screen. Data for the mlh1 rad18 strain (AID 175); details: S. cerevisiae mlh1 rad18 strain growth inhibition; at 50.0 µM; stronger effect = higher value
Method in brief: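 In this whole-cell yeast screen, a strain with altered DNA damage repair is challenged with compound, and its growth is measured against matched vehicle-treated controls.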

Measured: growth inhibition

CC(C)(C)c1cc(/C=C/c2cc(/C=C/c3cc(C(C)(C)C)c(O)c(C(C)(C)C)c3)c([N+](=O)[O-])cc2[N+](=O)[O-])cc(C(C)(C)C)c1O
inactive: [1] 20.2% | [2] -0.15% | [3] 1.85% | [4] -45.7% | [5] 3.65% | [6] 5.8%

COc1ccc(N(C(=O)Nc2ccc(Cl)c(Cl)c2)c2ccccc2)cc1
inactive: [1] -32.1% | [2] -28.4% | [3] -19.2% | [4] -1.45% | [5] 14.3% | [6] -10.4%

COc1ccc(C(O)c2ncccc2C)cc1OC (stereo not given)
inactive: [1] -0.3% | [2] 31.3% | [3] 20.1% | [4] -9.35% | [5] 24.8% | [6] 22.3%

O=c1cc2n(c(=O)n1Cc1ccccc1)CCC2
inactive: [1] 10.9% | [2] 4.25% | [3] 1.55% | [4] 1.5% | [5] -3.9% | [6] -6%

CC(C)C(NC(=O)OC(c1ccccc1)c1ccccc1)C(=O)NC(CSC(c1ccccc1)(c1ccccc1)c1ccccc1)C(=O)NCC(=O)OCc1ccccc1 (stereo not given)
inactive: [1] 4.45% | [2] 5.75% | [3] 4.55% | [4] -19.1% | [5] -10.8% | [6] 27.2%

CN1c2ccccc2C(=O)NC12CCN(CCCC(=O)c1ccc(F)cc1)CC2
inactive: [1] 6.6% | [2] 6.95% | [3] 46.8% | [4] 35.6% | [5] 21.9% | [6] 7%

O=C(NN1C(=O)CSC1c1ccc(F)cc1)c1ccncc1 (stereo not given)
inactive: [1] -4.2% | [2] 1.1% | [3] 4.15% | [4] -6.75% | [5] 7.95% | [6] 11.8%

CCNC1=C(Cl)C(=O)c2ccccc2C1=O
inactive: [1] -11.9% | [2] -9.8% | [3] 12.2% | [4] -21.4% | [5] 8.7% | [6] 14.9%

Cc1ncc([N+](=O)[O-])n1CC[N+](C)([O-])CCCCn1ccnc1[N+](=O)[O-] (stereo not given)
inactive: [1] 16.9% | [2] -20.6% | [3] 20.6% | [4] -41.5% | [5] -3.95% | [6] -9%

CC(=O)SC1CS(=O)(=O)CC1SC(C)=O (stereo not given)
inactive: [1] 60.8% | [2] 52.9% | [3] 59% | [4] 40.2% | [5] 44.5% | [6] 63.5%

OCc1c(CO)c2cccn2c2c1cnn2-c1ccccc1
inactive: [1] 11.3% | [2] 1.45% | [3] 23.9% | [4] -64.9% | [5] -8.2% | [6] 11.2%

NC(=S)NNC(=O)/C(=C/c1ccc(/C=C(\NC(=O)c2ccccc2)C(=O)NNC(N)=S)cc1)NC(=O)c1ccccc1
inactive: [1] 32.8% | [2] 27% | [3] 29.3% | [4] 39.8% | [5] 39.2% | [6] 31.8%

CCCCCNC(=O)c1ccc([N+](=O)[O-])cc1
inactive: [1] 7.35% | [2] -1.75% | [3] 3.75% | [4] 4.85% | [5] -1% | [6] 13.9%

CC(NC(=O)c1cnc2ccccc2n1)C(=O)O (stereo not given)
inactive: [1] -19.4% | [2] -24.4% | [3] -29.8% | [4] -16.4% | [5] 4.05% | [6] -24.8%

O=C(O)C(=O)C(=O)O
inactive: [1] -23% | [2] -41.8% | [3] -9.65% | [4] -10.1% | [5] -1.45% | [6] -5.45%

CC(C)C(NC(=O)C(CSCc1ccccc1)NC(=O)OCc1ccccc1)C(=O)O (stereo not given) (Cbz-Cys(Bn)-Val-OH; configuration not given here)
inactive: [1] 24.1% | [2] -2.4% | [3] 13.4% | [4] 28.1% | [5] -2.1% | [6] 21.1%

CCOC(=O)/C(C#N)=C\NC(=O)NC
inactive: [1] 3% | [2] 2.3% | [3] 2.2% | [4] -18.4% | [5] -5.25% | [6] -0.5%

NC(=O)C(c1ccccc1)c1ccnc2ccccc12 (stereo not given)
inactive: [1] 2.05% | [2] 4.5% | [3] 7.9% | [4] 8.05% | [5] 20.4% | [6] -21.2%

CC(CN(C)C)N(C)C (stereo not given)
inactive: [1] -14.7% | [2] -34.5% | [3] -41.6% | [4] -7.75% | [5] -4.6% | [6] 0.15%

COc1ccc2c(c1)CCCN2C(=N)c1ccc([N+](=O)[O-])cc1
inactive: [1] -24.5% | [2] -4.1% | [3] -9.95% | [4] -52.9% | [5] 22.6% | [6] -11.5%
